Results: the supplement of paper PMC11732987, “Enantioselective OTUD7B fragment discovery through chemoproteomics screening and high-throughput optimisation” (Communications Chemistry, 2025)
Values without a mark were called inactive.

Columns and labels:
Experiment in all cases: log2 ratio of Biotin-Ahx-Ub-VS probe labelling (fragment/DMSO); higher = less target engagement (more negative = stronger competition), active = hit call of the paper (q ≤ 0.05, log2 ratio ≤ -1)
Details in all cases: compound concentration: 200 uM; treatment time: 3 h
USP19 = target: T1, USP19 (UniProt O94966)
T1 sequence (whole entry): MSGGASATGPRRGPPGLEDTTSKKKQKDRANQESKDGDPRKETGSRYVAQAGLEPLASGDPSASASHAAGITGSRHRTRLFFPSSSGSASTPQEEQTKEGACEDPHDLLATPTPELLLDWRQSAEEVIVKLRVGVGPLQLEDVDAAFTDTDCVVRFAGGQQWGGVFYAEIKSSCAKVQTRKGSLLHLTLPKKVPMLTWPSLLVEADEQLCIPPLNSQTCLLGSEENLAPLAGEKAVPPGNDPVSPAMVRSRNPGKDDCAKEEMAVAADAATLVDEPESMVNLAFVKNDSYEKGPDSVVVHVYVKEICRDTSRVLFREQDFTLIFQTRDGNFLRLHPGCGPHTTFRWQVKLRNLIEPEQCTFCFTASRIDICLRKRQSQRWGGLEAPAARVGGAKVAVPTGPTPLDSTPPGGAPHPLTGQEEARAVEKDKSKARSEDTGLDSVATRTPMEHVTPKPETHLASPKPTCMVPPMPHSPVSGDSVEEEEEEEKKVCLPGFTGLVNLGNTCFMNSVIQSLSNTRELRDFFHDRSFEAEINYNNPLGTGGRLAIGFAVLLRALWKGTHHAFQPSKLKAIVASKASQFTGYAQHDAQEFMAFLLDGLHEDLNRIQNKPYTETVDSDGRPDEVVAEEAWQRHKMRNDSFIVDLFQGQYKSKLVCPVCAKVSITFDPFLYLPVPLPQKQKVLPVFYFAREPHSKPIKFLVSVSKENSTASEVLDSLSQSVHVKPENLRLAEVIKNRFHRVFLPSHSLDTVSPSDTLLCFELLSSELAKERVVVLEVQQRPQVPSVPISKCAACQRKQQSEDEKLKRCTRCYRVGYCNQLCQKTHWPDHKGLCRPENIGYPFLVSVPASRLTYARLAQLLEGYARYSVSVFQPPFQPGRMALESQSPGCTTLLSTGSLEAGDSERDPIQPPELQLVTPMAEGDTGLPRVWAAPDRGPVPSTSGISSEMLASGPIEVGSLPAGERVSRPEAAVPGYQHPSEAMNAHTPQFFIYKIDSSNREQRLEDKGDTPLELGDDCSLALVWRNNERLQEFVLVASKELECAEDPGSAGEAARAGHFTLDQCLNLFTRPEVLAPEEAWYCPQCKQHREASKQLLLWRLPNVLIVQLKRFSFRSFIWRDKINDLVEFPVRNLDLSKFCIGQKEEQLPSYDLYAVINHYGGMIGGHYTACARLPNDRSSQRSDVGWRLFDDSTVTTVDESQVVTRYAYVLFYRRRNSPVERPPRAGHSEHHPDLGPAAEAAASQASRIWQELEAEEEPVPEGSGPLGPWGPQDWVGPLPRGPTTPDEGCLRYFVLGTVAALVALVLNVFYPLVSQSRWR
Procedure, shortened: (§1)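 Labelling with Biotin-Ahx-Ub-VS (0.5 µM final, 1 h) followed a 3 h triplicate treatment of HEK293T lysate (495 µg per sample, Tris/CHAPS/IGEPAL buffer with protease inhibitors) with fragment at 200 µM or vehicle. Labelled DUBs were NeutrAvidin-enriched, digested with LysC and trypsin, and run by diaPASEF LC-MS/MS. The values, average log2 fragment/vehicle ratios by unpaired t-test, come from global-median-normalised Spectronaut label-free quantities. Proteins with ≥2 unique peptides were used.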

USP24 = USP24 (UniProt Q9UPU5)
USP24, sequence (Q9UPU5 whole entry): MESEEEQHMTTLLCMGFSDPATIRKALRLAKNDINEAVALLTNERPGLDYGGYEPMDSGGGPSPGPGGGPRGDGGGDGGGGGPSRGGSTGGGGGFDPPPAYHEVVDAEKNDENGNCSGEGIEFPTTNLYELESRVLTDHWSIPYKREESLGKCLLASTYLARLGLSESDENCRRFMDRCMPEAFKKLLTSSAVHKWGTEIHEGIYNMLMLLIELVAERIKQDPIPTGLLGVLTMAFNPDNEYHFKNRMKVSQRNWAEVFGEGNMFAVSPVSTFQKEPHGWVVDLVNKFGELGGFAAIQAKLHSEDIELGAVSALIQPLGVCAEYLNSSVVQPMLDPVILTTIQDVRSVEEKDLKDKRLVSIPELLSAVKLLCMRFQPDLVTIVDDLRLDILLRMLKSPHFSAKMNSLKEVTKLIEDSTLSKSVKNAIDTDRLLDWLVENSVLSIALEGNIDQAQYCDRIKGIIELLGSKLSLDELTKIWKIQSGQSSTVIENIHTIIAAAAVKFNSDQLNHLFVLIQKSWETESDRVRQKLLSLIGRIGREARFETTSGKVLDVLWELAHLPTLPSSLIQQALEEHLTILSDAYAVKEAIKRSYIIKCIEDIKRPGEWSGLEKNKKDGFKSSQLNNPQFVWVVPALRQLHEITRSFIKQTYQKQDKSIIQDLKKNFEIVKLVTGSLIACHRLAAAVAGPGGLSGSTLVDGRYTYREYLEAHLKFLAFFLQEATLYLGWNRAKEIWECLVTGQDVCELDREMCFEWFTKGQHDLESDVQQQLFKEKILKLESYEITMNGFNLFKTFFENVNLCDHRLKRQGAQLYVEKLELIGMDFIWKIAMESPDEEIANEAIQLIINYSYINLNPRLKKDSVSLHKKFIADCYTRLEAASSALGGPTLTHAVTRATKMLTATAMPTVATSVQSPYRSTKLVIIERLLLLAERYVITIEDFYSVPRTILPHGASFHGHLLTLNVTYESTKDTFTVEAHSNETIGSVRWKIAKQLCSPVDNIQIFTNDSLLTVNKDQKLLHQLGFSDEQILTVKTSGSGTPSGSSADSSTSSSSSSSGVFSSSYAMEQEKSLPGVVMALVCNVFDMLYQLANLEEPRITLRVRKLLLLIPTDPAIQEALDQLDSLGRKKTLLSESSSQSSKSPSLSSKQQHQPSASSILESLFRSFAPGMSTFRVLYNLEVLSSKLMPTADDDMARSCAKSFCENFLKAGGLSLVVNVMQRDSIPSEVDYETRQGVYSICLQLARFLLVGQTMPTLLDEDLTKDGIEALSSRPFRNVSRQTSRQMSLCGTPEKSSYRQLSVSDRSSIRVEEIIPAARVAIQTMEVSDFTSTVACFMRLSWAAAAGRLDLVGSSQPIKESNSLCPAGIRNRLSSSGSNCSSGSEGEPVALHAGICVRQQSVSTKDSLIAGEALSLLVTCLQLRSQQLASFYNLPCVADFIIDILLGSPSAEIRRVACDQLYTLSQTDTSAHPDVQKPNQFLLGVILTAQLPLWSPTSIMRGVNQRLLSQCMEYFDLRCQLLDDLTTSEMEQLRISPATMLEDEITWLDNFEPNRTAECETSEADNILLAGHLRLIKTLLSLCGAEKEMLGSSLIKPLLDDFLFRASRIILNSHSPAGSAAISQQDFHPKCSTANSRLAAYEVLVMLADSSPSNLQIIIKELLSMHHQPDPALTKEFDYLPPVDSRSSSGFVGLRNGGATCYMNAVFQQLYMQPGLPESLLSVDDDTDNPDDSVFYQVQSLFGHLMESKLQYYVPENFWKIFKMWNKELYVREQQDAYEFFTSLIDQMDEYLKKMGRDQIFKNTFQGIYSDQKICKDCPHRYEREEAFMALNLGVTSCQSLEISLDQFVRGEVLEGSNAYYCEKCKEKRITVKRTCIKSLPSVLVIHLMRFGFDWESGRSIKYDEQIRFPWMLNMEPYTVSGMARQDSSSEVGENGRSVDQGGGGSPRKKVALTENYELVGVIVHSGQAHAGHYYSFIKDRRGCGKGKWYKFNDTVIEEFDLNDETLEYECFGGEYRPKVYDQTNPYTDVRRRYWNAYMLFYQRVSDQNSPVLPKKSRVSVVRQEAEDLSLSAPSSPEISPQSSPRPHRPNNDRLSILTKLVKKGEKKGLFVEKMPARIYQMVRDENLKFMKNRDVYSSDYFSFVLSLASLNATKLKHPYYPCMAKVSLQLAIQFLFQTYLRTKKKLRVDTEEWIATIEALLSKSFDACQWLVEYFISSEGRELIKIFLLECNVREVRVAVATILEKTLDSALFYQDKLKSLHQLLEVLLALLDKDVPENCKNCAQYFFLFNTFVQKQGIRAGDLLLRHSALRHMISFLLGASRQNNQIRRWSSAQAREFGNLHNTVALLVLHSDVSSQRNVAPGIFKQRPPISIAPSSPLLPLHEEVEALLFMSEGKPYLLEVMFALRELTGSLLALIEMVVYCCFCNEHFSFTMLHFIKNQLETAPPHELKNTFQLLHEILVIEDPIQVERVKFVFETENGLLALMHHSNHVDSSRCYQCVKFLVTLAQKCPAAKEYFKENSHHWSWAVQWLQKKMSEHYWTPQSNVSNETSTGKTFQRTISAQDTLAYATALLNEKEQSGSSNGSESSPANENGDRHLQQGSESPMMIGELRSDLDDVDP
Procedure, shortened: as §1

USP25 = target: T2, USP25 (UniProt Q9UHP3)
T2 sequence (whole entry): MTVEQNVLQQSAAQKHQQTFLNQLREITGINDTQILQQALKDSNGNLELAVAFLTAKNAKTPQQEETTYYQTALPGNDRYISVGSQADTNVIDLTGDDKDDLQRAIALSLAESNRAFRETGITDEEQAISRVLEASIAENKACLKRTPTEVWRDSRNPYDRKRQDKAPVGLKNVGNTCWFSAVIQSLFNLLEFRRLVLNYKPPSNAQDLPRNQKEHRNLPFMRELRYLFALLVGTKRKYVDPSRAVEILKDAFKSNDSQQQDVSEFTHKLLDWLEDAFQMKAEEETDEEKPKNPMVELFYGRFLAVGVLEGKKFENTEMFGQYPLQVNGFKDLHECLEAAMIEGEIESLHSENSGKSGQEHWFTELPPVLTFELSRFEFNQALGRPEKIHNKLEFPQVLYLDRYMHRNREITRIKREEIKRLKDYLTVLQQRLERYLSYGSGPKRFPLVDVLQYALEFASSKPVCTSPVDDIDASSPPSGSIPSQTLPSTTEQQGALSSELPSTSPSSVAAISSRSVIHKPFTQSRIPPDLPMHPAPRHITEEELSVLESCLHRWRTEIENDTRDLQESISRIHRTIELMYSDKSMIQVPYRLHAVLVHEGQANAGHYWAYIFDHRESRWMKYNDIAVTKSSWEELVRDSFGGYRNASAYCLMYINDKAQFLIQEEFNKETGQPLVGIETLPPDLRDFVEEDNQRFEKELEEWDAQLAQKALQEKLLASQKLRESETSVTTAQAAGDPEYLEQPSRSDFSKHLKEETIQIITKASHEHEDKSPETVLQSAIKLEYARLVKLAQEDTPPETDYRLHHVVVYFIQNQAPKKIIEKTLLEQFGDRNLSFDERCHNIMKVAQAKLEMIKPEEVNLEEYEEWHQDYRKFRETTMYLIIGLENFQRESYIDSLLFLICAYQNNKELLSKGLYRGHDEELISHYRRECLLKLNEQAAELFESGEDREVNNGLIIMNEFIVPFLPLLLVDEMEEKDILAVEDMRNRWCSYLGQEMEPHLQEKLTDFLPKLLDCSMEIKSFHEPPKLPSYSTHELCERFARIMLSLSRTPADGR
Procedure, shortened: as §1

USP28 = target: T3, USP28 (UniProt Q96RU2)
T3 sequence (whole entry): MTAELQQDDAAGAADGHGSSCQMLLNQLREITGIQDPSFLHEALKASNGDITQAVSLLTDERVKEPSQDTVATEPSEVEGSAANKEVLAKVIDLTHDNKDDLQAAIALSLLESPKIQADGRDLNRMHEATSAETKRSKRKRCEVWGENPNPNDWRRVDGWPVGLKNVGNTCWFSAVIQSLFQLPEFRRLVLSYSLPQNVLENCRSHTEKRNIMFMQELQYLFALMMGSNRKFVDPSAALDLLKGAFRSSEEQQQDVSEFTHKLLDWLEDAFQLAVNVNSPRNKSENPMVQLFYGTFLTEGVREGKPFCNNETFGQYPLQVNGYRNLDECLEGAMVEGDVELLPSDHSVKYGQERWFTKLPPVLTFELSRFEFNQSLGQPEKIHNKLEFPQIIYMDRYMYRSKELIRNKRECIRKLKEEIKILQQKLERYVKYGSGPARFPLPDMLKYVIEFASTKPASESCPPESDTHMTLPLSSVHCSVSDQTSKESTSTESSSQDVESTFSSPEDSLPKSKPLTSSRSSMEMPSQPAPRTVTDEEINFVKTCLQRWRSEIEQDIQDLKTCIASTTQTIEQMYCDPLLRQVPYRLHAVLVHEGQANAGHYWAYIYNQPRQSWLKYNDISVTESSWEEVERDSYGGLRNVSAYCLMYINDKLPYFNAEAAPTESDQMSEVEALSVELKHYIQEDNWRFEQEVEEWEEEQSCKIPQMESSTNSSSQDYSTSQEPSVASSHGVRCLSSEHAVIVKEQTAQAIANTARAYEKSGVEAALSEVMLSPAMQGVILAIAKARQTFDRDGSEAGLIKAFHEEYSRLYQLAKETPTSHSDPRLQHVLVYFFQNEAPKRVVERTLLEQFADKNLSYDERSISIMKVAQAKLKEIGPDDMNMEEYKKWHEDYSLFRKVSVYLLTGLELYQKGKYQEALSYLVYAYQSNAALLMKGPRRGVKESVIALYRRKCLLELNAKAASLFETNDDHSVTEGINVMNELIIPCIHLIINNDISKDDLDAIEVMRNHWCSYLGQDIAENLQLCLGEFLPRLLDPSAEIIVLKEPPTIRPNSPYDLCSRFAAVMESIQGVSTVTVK
Procedure, shortened: as §1

Cc1cccc(NC(=O)CCl)c1C
log2 ratio of Biotin-Ahx-Ub-VS probe labelling (USP19): -0.393 | log2 ratio of Biotin-Ahx-Ub-VS probe labelling (USP24): -0.573 | log2 ratio of Biotin-Ahx-Ub-VS probe labelling (USP25): -1.06 (active) | log2 ratio of Biotin-Ahx-Ub-VS probe labelling (USP28): -1.32 (active)
